Experimental findings from PubChem BioAssay (EPA / NIEHS) are described below.

In general, AC50 refers to the concentration giving half of the maximal activity seen.

Records with an inconclusive call do not appear. Active and inactive are the calls of the source. How the source made its calls, unless noted: active means hit-call score of the fitted dose curve at least 0.9, where 1 is the maximum; inactive means score below 0.9.

Assay [1] can be described thus: IUF_NPC4_neurite_length_120hr: Leibniz Research Institute for Environmental Medicine (IUF) 120-hour Neuronal Morphology Assay for Neurite Length (NPC4) (AID 2284302). The gist of the method:
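Human fetal neural progenitor spheres (0.3 mm) plated on poly-D-lysine/laminin in N2 differentiation medium, exposed from day 0 for 120 h with half-medium refresh at day 3, 37C. Mean neurite length (um) of TUBB3-positive neurons from skeletonized immunostaining images; DMSO ≤0.1%.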

The nature of assay [2]: IUF_NPC4_neurite_area_120hr: Leibniz Research Institute for Environmental Medicine (IUF) 120-hour Neuronal Morphology Assay for Neurite Area (NPC4) (AID 2284305; active means hit-call score of the fitted dose curve at least 0.9, where 1 is the maximum). An outline of the steps:
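Human fetal neural progenitor spheres (0.3 mm) plated on poly-D-lysine/laminin in N2 differentiation medium, exposed 120 h (7 concentrations, DMSO ≤0.1%, half-medium refresh day 3). Fixed, TUBB3 immunostained; mean neurite area per neuron by Omnisphero skeletonization.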

Assay [3] is described as follows: IUF_NPC2-5_cytotoxicity_72hr: Cytotoxicity Assessment at 72 hours in the Leibniz Research Institute for Environmental Medicine (IUF) Neural Progenitor Cell Migration and Differentiation Assay for Cytotoxicity (NPC2-5) (AID 2284306; active means hit-call score of the fitted dose curve at least 0.9, where 1 is the maximum;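 further: LDH release into supernatant measured by resorufin fluorescence marking membrane damage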). An outline of the steps:
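Human fetal primary neural progenitor spheres (0.3 mm) plated on poly-D-lysine/laminin in N2 differentiation medium, exposed from day 0 at 37C. LDH-dependent resazurin-to-resorufin fluorescence in supernatant at 72 h; 7 concentrations, DMSO at most 0.1%.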

The nature of assay [4]: IUF_NPC2-5_cell_number_120hr: Cell Number Assessment at 120 hours in the Leibniz Research Institute for Environmental Medicine (IUF) Neural Progenitor Cell Migration and Differentiation Assay (NPC2-5) (AID 2284308).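 Further: count of Hoechst-stained nuclei in migration zone around plated human neural progenitor spheres.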 The gist of the method: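 hNPC spheres, one per well, PDL/laminin, N2 medium, 37C, 5% CO2. Dosing day 0 → half-medium change with fresh compound day 3 → fix 120 h. Readout: Hoechst+ nuclei count, migration area; 7 concentrations plus solvent control.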

The nature of assay [5]: IUF_NPC2-5_viability_120hr: Viability Assessment at 120 hours in the Leibniz Research Institute for Environmental Medicine (IUF) Neural Progenitor Cell Migration and Differentiation Assay (NPC2-5) (AID 2284312). The gist of the method: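 Human fetal neural progenitor spheres (0.3 mm) plated on poly-D-lysine/laminin in N2 differentiation medium, exposed 120 h with half-medium refresh at day 3. Viability by alamar blue resazurin fluorescence; 7 concentrations, DMSO max 0.1%.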

Assay [6] can be described thus: IUF_NPC1_cytotoxicity_72hr: Cytotoxicity Assessment at 72 hours in the Leibniz Research Institute for Environmental Medicine (IUF) Neural Progenitor Cell Proliferation Assay (NPC1) (AID 2284332; active means hit-call score of the fitted dose curve at least 0.9, where 1 is the maximum;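 further: rising LDH signal means more cytotoxicity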). An outline of the steps: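 hNPC spheres (fetal brain, gestational week 16-19) grown under proliferative EGF/FGF conditions, pH 7.2-7.6, were treated continuously for 72 h. Cytotoxicity came from LDH-coupled resazurin fluorescence in each well's supernatant.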

A short description of assay [7]: CCTE_Shafer_MEA_acute_spike_number: CCTE's Neural Acute Assay for Total Number of Spikes, Shafer Lab (AID 2284008).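 On AC50: curve fitted for decrease in spike count so AC50 reflects inhibitors.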 An outline of the steps:
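Read-out is the total spike count over 40 min, expressed as percent change from each well's own pre-treatment baseline and fitted in the loss direction against DMSO. Rat cortical neurons were exposed at 0.03-40 uM on DIV 13 or 15.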

The nature of assay [8]: CCTE_Shafer_MEA_acute_firing_rate_mean: CCTE's Neural Acute Assay for Mean Firing Rate, Shafer Lab (AID 2284009).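 Further: analyzed for loss of signal so actives lower firing rate relative to DMSO.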 An outline of the steps:
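Rat primary cortical neurons on 48-well MEA plates, dosed at 0.03-40 uM on DIV 13 or 15; 40 min spontaneous activity recorded at 37 C before and after compound. Spike rate per electrode averaged per well, expressed as percent change from baseline.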

Assay [9] can be described thus: CCTE_Shafer_MEA_acute_burst_number: CCTE's Neural Acute Assay for Single-Electrode Bursts, Shafer Lab (AID 2284013). The gist of the method: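 Primary rat cortical neurons on 16-electrode MEA wells, treated on DIV 13 or 15 with compound at 0.03-40 uM. Single-electrode burst count from 40-min recordings at 37 C before and after exposure; percent change from baseline per well, DMSO negative control.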

The nature of assay [10]: CCTE_Shafer_MEA_acute_burst_duration_mean: CCTE's Neural Acute Assay for Mean Burst Duration, Shafer Lab (AID 2284014).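 Further: hits are decreases in mean burst duration relative to DMSO controls.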 The gist of the method: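 Rat primary cortical neurons on 48-well MEA, treated at DIV 13 or 15 with 0.03-40 uM in at least 3 wells. Value is percent change in mean burst duration, comparing 40 min recordings at 37 C before and during exposure.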
A short description of assay [11]: CCTE_Shafer_MEA_acute_per_burst_spike_number_mean: CCTE's Neural Acute Assay for Average Number of Spikes Per Burst, Shafer Lab (AID 2284015).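 Further: hits are decreases in mean spikes per burst versus baseline.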 An outline of the steps:
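Percent change in mean spikes per single-electrode burst is compared between a 40 min baseline and a 40 min recording with compound (0.03-40 uM). Cultures were rat cortical neurons on MEA plates at DIV 13 or 15, recorded at 37 C, with DMSO as the negative control.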

A short description of assay [12]: CCTE_Shafer_MEA_acute_interburst_interval_mean: CCTE's Neural Acute Assay for Mean Interburst Interval, Shafer Lab (AID 2284016).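 Further: percent change of mean interburst interval versus each well's own pre-dose baseline; curves fitted for decrease in interburst interval relative to DMSO.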 The gist of the method: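 Percent change in mean single-electrode interburst interval was calculated per well from 40 min recordings before and after compound (0.03-40 uM). Recordings were made at 37 C on rat cortical cultures at DIV 13 or 15, with spikes detected at 8x rms threshold.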

Assay [13] in a line: CCTE_Shafer_MEA_acute_burst_percentage_mean: CCTE's Neural Acute Assay for Percentage of Spikes in a Burst, Shafer Lab (AID 2284017).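 Further: curve fitted for loss of signal so potency reflects decreased burst percentage.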 An outline of the steps: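 Well-level mean burst percentage from a 40-min recording after compound (0.03-40 uM) expressed as percent change from a 40-min baseline at 37C. Cultures: primary rat cortical neurons on MEA, dosed on DIV 13 or 15; fitted downward relative to DMSO.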

Assay [14] is described as follows: CCTE_Shafer_MEA_acute_burst_percentage_std: CCTE's Neural Acute Assay for Standard Deviation of Burst Percentage, Shafer Lab (AID 2284018).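 Further: fitted in the negative direction so actives lower burst percentage SD.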 The gist of the method:
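Rat primary cortical neurons on 48-well MEAs, DIV 13 or 15, 37 C. 40-min baseline then 40-min recording with compound (0.03-40 uM); well-level SD of per-electrode burst spike percentage, expressed as percent change from baseline.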

A short description of assay [15]: CCTE_Shafer_MEA_acute_per_network_burst_electrodes_number_mean: CCTE's Neural Acute Assay for Mean Number of Electrodes in a Network Burst, Shafer Lab (AID 2284021).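 Further: curves fitted for decreases only so hits reduce electrodes per burst.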 The gist of the method:
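Primary rat cortical networks, mwMEA, 37 C. 20 min stabilization, 40 min baseline, compound 0.03-40 uM, 40 min re-record. Wells need >=10 active electrodes; percent change per well, negative fitting direction.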

Assay [16] is described as follows: CCTE_Shafer_MEA_acute_network_burst_percentage: CCTE's Neural Acute Assay for Percentage of Network Bursts, Shafer Lab (AID 2284022).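 Further: curves fitted for loss so actives lower network burst percentage.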 The gist of the method: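 Readout is the fraction of spikes falling in network bursts, expressed as per-well percent change from a 40-min pre-exposure baseline. Primary rat cortical neurons on MEA were exposed to 0.03-40 uM compound on DIV 13 or 15 and recorded for 40 min at 37 C.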

Assay [17] can be described thus: CCTE_Shafer_MEA_acute_cross_correlation_area: CCTE's Neural Acute Assay for Area of Cross Correlation, Shafer Lab (AID 2284024).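 Further: area under pooled inter-electrode spike cross-correlation near zero lag as percent change from own baseline; curves fitted for loss of cross-correlation area so actives lower synchrony.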 An outline of the steps:
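Plates equilibrated 20 min at 37 C, then 40 min baseline was recorded, compound was added (0.03-40 uM), and a further 40 min was recorded. Wells needed ≥10 active electrodes (≥5 spikes/min) on exposure day.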

The nature of assay [18]: CCTE_Shafer_MEA_acute_synchrony_index: CCTE's Neural Acute Assay for Synchrony, Shafer Lab (AID 2284027).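 Further: network synchrony index of spontaneous spiking in primary rat cortical neurons on MEAs; fitted for loss of signal so actives lower synchrony relative to DMSO.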 An outline of the steps: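 Spontaneous firing of mature rat cortical networks is captured extracellularly on microelectrode arrays at 37 C, with wells needing ≥10 active electrodes. Each compound (0.03-40 uM) is judged by the change in synchrony index from baseline over 40 min.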

Assay [19] can be described thus: CCTE_Shafer_MEA_acute_LDH: CCTE's Lactate Dehydrogenase Assay for Cytotoxicity in the Neural Acute Assay, Shafer Lab (AID 2284086; active means hit-call score of the fitted dose curve at least 0.9, where 1 is the maximum;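 further: active means LDH release rises above DMSO vehicle level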). The gist of the method: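 Released lactate dehydrogenase, read at 490 nm, indicated cytotoxicity after acute 40-min compound treatment of rat cortical neuron networks grown on 48-well MEA plates.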
For assay [20], the target named is human Phosphoinositide 3-kinase alpha (PI3Ka), PIK3CA (gene 5290) (UniProt P42336). Nature of the assay: NVS_ENZ_hPI3Ka: NovaScreen (NVS) Enzymatic Assay for human Phosphoinositide 3-kinase alpha (PI3Ka) (AID 2283196; active means hit-call score of the fitted dose curve at least 0.9, where 1 is the maximum). The gist of the method:
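Enzyme activity as fluorescence after mobility-shift separation of substrate and product, 1 h reaction, recombinant human PI3Kα; concentration-response to 50 uM max for chemicals passing a 25 uM duplicate screen.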

Chain of human Phosphoinositide 3-kinase alpha (PI3Ka), PIK3CA (gene 5290) (P42336 whole entry, looked up): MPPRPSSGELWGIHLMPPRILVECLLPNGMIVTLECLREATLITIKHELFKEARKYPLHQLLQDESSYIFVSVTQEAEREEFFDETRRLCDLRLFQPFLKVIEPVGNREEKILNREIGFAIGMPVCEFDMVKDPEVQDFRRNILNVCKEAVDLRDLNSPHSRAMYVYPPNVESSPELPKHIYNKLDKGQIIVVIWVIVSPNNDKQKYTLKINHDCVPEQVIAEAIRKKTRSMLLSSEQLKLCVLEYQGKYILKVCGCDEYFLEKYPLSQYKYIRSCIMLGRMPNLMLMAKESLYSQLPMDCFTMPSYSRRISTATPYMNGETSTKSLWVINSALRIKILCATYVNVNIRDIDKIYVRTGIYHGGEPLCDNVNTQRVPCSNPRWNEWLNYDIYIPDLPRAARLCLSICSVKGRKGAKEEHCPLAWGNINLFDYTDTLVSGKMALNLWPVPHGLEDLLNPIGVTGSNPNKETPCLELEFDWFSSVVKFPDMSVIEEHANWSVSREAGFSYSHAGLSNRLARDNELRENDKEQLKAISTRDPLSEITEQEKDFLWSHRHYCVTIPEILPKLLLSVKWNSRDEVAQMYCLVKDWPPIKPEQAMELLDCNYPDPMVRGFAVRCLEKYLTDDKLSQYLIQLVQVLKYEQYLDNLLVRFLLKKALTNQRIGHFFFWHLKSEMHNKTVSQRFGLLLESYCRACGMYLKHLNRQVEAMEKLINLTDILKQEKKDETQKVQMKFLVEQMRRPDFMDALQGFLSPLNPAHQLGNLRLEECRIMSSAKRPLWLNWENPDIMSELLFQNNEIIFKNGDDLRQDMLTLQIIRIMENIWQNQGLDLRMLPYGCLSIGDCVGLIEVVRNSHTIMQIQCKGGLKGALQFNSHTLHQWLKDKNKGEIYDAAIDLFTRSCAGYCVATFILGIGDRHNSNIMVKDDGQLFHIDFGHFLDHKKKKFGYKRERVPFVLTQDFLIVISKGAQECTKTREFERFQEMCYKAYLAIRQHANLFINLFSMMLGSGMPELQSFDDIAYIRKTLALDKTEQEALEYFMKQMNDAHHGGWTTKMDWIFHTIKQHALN

As for `CNC(=N[N+](=O)[O-])NCC1CCOC1` (stereo not given), the compound was called inactive in assay [1], in assay [2], in [3], in assay [4], in assay [5] and in assay [6].

On to `COc1ccc(CO)cc1`, for which the compound was classed as inactive in assay [7], in assay [8], in [9], in assay [10], in assay [12] and in assay [14]. Besides, the result in [15], in assay [16], in [17] and in [19] was inactive. For the same compound, the results for the AC50 in assay [11], in assay [13] and in assay [18] were 3.71 µM (active), 3.79 µM (active) and 3.81 µM (active), respectively.

Consider `Cc1ccccc1CCl`, for which the compound was called inactive in assay [20].

As to `CC(C)CCCCCCCOP(=O)(Oc1ccccc1)Oc1ccccc1`, the compound was called inactive in assay [1], in assay [2], in assay [3], in assay [4], in [5] and in [6].

As for `COC(C)(C)CCC[C@H](C)C/C=C/C(C)=C/C(=O)OC(C)C`, in [20], the compound was called inactive.

Regarding `Cc1ccc(OP(=O)(Oc2ccc(C)cc2)Oc2ccc(C)cc2)cc1` (tested in a mixture with another compound), the AC50 in [7] is 4.2 µM (active); in assay [8], 4.2 µM (active); in assay [9], 3.7 µM (active); in assay [11], 3.99 µM (active); in [12], 7.32 µM (active); in assay [13] it was 6.45 µM (active). In addition, the AC50 in [14] is 3.66 µM (active); in [15], 7.68 µM (active); in assay [16], 7.23 µM (active); in assay [18], 6.01 µM (active). In addition, the compound was called inactive in assay [10], in [17], in assay [19], in [1], in assay [2] and in assay [3]. Besides, the compound was called inactive in assay [4], in assay [5] and in assay [6].

As for `CC1(C)[C@H](C(=O)O[C@H](C#N)c2cccc(Oc3ccccc3)c2)[C@@H]1C=C(Br)Br`, the AC50 in [7] was 1.62 µM (active); in [8] it was 1.62 µM (active); in [9], 2.53 µM (active); in assay [10] it was 0.418 µM (active); in assay [11] it was 0.387 µM (active); in assay [12], 2.09 µM (active). Further, the AC50 in assay [13] was 1.1 µM (active); in assay [14], 2.72 µM (active); in [16], 0.639 µM (active); in assay [17], 0.203 µM (active); in [18] it was 0.866 µM (active); in assay [3], 3.53 µM (active). Besides, in assay [4], the AC50 is 0.461 µM (active). Moreover, the compound was called inactive in [15], in assay [19], in assay [1], in assay [2], in assay [5] and in [6].

`O=c1c2ccccc2c(=O)c2c1cc(Cl)c1[nH]c3c([nH]c12)c(Cl)cc1c(=O)c2ccccc2c(=O)c13`: the AC50 is 4.37 µM (active) in assay [20] and 21 µM (active) in assay [13]. For the same compound, the compound was classed as inactive in [7], in assay [8], in [9], in assay [10], in assay [11] and in assay [12]. Also, the compound was classed as inactive in assay [14], in [15], in assay [16], in assay [17], in assay [18] and in assay [19].

As to `Nc1ccc(-c2ccc(N)c(N)c2)cc1N`, the outcome in assay [20] was inactive.
